# Test results published in the supplement of paper PMC6555819.
# Test system: VDR:RXRa (NR concentration 270 nM, RXRa partner concentration 90 nM)
# Assay: PBM binding z-score (relative to random genomic background probes); higher = stronger binding; sequences stand for … in GC…GCGATTGACAGCGTAGAATGAAGG
# Experimental: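 Protein-binding microarray (Agilent 4x180K custom design, double-stranded 60-nt probes: 5' GC cap, 34-nt variable region, 24-nt constant primer region; full probe sequence given). Purified or IVT nuclear receptor:RXRα heterodimers (3:1 NR:RXRα, mostly 270:90 nM) or homodimers were incubated for 1 h in PBS with 2% milk and no ligand, then detected with Alexa488 antibodies. Fluorescence from o1-orientation probes (~5 replicates averaged) was converted to z-scores against 500 random hg19 background probes. Variable regions are seed direct-repeat (DR0–DR5) sites, all their single-nucleotide variants and half-site ablations.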
row,Sequence,PBM binding z-score
1,TCTTGTAGATCAATAGAGGTTAAGACAGTGCGCT,1.7
2,ATATGTAGGTTTGCTGGGGTCATTCAGACTAGGC,5.56
3,TCTTCTAGATCAAAGGTTAAGAAAGCCGAAGCCT,1.58
4,CCAGACAGATGAAAGGTAACTCAGTCTGGTACGC,0.208
5,TTACGAAGGTGAGCTGAGGTCGTTGATCCAACTC,4.16
6,TCTTGTAGATCAAGTAGGTTAAGAAAGCCTGAGT,0.698
7,GCTTGTAGATCAAGGCTAAGAAAGACTAAGCTAA,-0.679
8,GCGACTGGGGCATCAGCAGGTAACCATAACTTAA,-0.245
9,AATCCAGGGTCACTAGGCCAGAGTAGGTACGAAT,4.31
10,AACGAAAGGTCGTGAGGTGAGTATACAGAAAGGC,3.68
11,CATCGGAGGACAACAGGAGGTCAGAGCTGCCAGA,2.21
12,ACTAGCAGGCCTAGGGTCACTCAAGATTAGTCCG,2.03
13,ATATGTAGGTTAGCTGGGGTCATTTAGACTAGGC,5.97
14,ATATATAGGTTACATCCGGGTCATTCAGGCTATG,4.58
15,ATCTCTAGGTCAAGTTCAGTGAAAGATCGATAGA,3.65
16,ATCTATAGGTAACCAAGTTCAGTGAATGCCGAAC,5.03
17,ATCTCTAGGTAAGACACAGTTCAGTGAAGAACGC,1.14
18,CCGAGTAGGTTAGGGGGCATTCAGGCAACGGTGA,2.93
19,GCTAGTTGGGCAGTAAAAGGTCACACACCGGTCG,3.62
20,CCTACTGGGCCATCAGTTCATTGATATCAACGTT,1.13

row,Sequence,PBM binding z-score
1,ACTTACGGGTCAACGCGGTTATAGCACGCGTATA,6.31
2,AGAATGCGGTTACCAAAGATCAGGGAAACGCTTG,-0.612
3,ATATGTAGGTTATCCGGTCATTCAGTTTGCGCAT,2.65
4,CGTCAATGTTCAACTAAGGTAACGTAAAGCACGC,0.565
5,TCTGGTAGATCAATAGAGGTTAAGAAAGTGCGCT,1.87
6,CCGACTGGGGCACGGTTACCATAACGCACAGCCA,-0.636
7,AGAACCAGGGCACGCTGAGTTGATAGCAGAGTAG,0.532
8,ATATGTAGGTTAGATGGGGTCATTCAGACTAGGC,6.54
9,TCTTGTAGATCAATAGAGGTTAAGATAGTGCGCT,1.65
10,CGTCCATGGTCAAAGGTCAGTGAAGAGATGACGG,3.39
11,CCTTACGGGTCACGAGGTTATAGCGCGACGAGCG,4.99
12,CCTAGCAGGCCAATCTGGGTCACTCCAGGCTTGA,0.284
13,TCCCGGAGGACACGAAGGTCAGAGCTTTCCAGAG,2.15
14,CCTTACGGGTCAAAGTTATAGCACGGGTGGTACG,3.54
15,ACTTACGGGTCAACGAGGTTATCGCACGCGTATA,7.77
16,ACTAGCAGGCCAAGTTTGGGTCACTCAAACAAAG,0.525
17,TGAATGAGTTTAAAGATCAGGGAACGTGGCGTCG,1.09
18,ATTATTAGTTGACTTAGGGCAACCGATACGACGC,0.926
19,TCTGCCAGGTCAACGATGGTCAGCTAATCTGCTA,2.49
20,AGAATGAGGTTATGATCAGGGAAACAGAATACAT,1.11
